Data taken from PubChem BioAssay AID1851 (National Center for Advancing Translational Sciences (NCATS), 2009).
“And” between values parts separate entries of the source, which are not always exact repeats. Identical values can stand only once. The campaign covered roughly 16,000 compounds. About 5,800 (36%) were called active. Roughly 23% stayed inconclusive and do not appear here. Calls follow the shape of the dose curve; as a rule, active = well fitted curve in the direction sought with a large enough effect; inconclusive = small, poorly fitted or top-dose-only effect, or effect the other way; inactive = no such curve, though single readings can be large or run the other way. The list shows a part of the results.

Target: Cytochrome P450 2C19 (Homo sapiens) (UniProt P33261)
Sequence (P33261 whole entry, looked up): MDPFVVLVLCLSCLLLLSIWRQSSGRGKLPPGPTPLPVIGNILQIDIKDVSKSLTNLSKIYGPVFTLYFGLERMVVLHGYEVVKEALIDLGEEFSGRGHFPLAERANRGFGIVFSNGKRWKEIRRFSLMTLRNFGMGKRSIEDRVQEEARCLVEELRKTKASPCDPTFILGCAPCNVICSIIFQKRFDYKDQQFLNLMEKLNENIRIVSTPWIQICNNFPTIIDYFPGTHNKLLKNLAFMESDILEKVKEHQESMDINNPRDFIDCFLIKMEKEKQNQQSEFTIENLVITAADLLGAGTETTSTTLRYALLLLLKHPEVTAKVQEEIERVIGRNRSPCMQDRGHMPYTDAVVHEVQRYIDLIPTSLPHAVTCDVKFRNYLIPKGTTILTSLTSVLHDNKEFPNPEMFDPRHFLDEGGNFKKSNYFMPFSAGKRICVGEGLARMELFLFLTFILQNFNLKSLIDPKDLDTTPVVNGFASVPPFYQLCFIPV
Assay: Cytochrome panel assay with activity outcomes
Conditions: recombinant CYP, pro-luciferin dealkylation, luminescence, p450-cyp2c19; series mostly up to 57.1 µM; activity, negative = inhibition: at the top concentration
% is scaled to controls: 0 for no effect and ±100 for the full control effect.

activity, negative = inhibition, inactive:
Cc1nnc(C)n1/N=C/c1ccc(-c2ccccc2)cc1 -11.6%
COC(Cn1c(C)c(C(C)=O)c(C(C)=O)c1C)OC 2.91%
Cc1ccc(CCN2CC(C(=O)NCCN3CCOCC3)CC2=O)cc1 (configuration not stated) 0.693%
COC(=O)/C=C\CCc1coc(/C=C\CNC(=O)OC)n1 31.7% [at 11.4 µM]
C=CC[C@@H]1C=C[C@@H](O/N=C\[C@@H](OC)[C@H](C)/C=C\CC(=O)OC)[C@@H](CO)O1 -6.92% [at 11.4 µM]
CSc1nnc2c(n1)OC(C)N(C(=O)c1ccccc1)c1ccccc1-2 (configuration not stated) -22.2%
O=C1C[C@@H](O)[C@@H](O)[C@H]2[C@@H]3C(=O)N(Cc4ccc5c(c4)OCO5)C(=O)[C@@H]3CC[C@H]12 37.1% [at 11.4 µM] and -14% [at 11.4 µM]
CCOCCCn1cnc2c(c1=O)c1nc3ccccc3nc1n2-c1ccccc1 -8.6%
Cc1noc(NS(=O)(=O)c2cccc3c(N(C)C)cccc23)c1C -5.75%
CC(=O)OC[C@H]1O[C@@H](ON=C(C)C)[C@H](OC(C)=O)[C@@H](OC(C)=O)[C@H]1OC(C)=O 32.2% [at 11.4 µM]
Cc1c(Nc2ncccc2C(=O)O)cccc1C(F)(F)F -12.7% [at 25.6 µM]
Cc1n[nH]c(=O)n1-c1cccc(C(F)(F)F)c1 -22%
COC(=O)c1cc(NC(=O)CC2NC3CCCCC3NC2=O)cc(C(=O)OC)c1 (configuration not stated) -17.7%
NC(=S)NCCC[C@@H](N)C(=O)O -37.7%

AC50, active:
CCCc1nnc(SCC(=O)N2C(C)CCCC2C)n1CCCOC (configuration not stated) 28.2 µM
COCCn1c(C)cc(C2=NNC(=Nc3ccc(F)cc3)SC2)c1C 6.31 µM
COC(=O)[C@H](Cc1ccccc1)NC(=O)[C@@H](C)CO 1.26 µM
COc1ccc(CNC(=O)C(c2ccc(C)cc2)N(Cc2cccs2)C(=O)c2ccc3c(c2)OCCO3)cc1 (configuration not stated) 2.82 µM
Cc1nc2sccc2c(=O)n1-c1cccc(Cl)c1 0.794 µM
O=C(c1ccncc1)N1CCC[C@@]2(CCN(c3ccccn3)C2)C1 6.31 µM
O=C(Cc1ccc(Cl)cc1)N1CCN(C(=O)c2ccco2)CC1 7.94 µM
COc1ccc2[nH]cc(CCNc3nc(-c4ccc(N(C)C)cc4)nc4ccccc34)c2c1 7.94 µM
